Only some compounds are listed: those with a hit (about 4.3% of all), similar ones and a draw of the others.
GLP-1R inv ag: inverse agonists of human GLP-1 receptor; Potency, µM (highest dose often 38.3 µM), most hits filed as inhibitors; P43220; 410,000 tested, 1.6% active; HEK293 GLP-1R CRE-luciferase, luminescence, 24 h; GLP-1R form is constitutively active; also: nearly all actives have a fitted effect of over 55% in size
Target sequence (P43220 whole entry, looked up): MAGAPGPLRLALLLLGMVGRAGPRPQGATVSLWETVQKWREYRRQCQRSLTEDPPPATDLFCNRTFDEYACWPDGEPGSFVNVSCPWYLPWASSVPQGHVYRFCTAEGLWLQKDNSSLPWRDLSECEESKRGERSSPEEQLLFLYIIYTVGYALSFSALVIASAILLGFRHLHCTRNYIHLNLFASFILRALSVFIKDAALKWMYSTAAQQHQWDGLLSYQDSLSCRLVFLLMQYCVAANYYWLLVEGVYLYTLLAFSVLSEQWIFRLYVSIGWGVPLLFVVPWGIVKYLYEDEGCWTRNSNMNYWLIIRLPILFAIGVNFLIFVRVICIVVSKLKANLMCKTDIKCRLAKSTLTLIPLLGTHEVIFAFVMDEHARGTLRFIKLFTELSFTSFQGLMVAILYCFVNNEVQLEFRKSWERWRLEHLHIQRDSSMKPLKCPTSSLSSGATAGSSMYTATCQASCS
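Stable HEK293 clone (constitutively active GLP-1R + cAMP-response luciferase); 200 cells/uL plated, 12 h pre-culture, compound 24 hr, 37 deg C/5% CO2; detection reagent 12 min RT; luminescence.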
D3 ag: D3 dopamine receptor (human) agonism. P35462. D3R DiscoveRx beta-arrestin cells, luminescence, 90 min. max activation, %. 410,000 tested, 0.58% active; in the data active = max activation above about 30%
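Agonist-mode cell screen: cells plated at 1500/well and incubated overnight at 37 °C, then exposed to library compounds for 90 min at 37 °C. Detection reagent was added for 30–60 min at room temperature, and luminescence was read.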
GLP1R ag: activates the human GLP-1 receptor. AID 624172. 380,000 tested, 0.007% active. HEK293 GLP-1R CRE-luciferase, luminescence, 4-6 h; cells express a hypersensitive GLP-1R form. Potency, µM (series often up to 45.6 µM), actives largely listed as activators
D3 antag: D3 dopamine receptor (human) antagonism; D3R cells, DiscoveRx beta-arrestin luminescence, antagonist mode; active compounds read low; 360,000 tested, 2.5% active; max response, negative = inhibition, %; AID 652054; P35462; in the data active = max response below about -50%; inconclusive = no clear call, values can overlap the other calls
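Cells plated overnight at 1500 cells/well, then exposed to library compounds with dopamine controls for 90 minutes at 37 degrees C. DiscoveRx reagent added for 30–60 minutes at room temperature; luminescence read, quantitative HTS format.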
Each line names hits and unclear results; the compound was inactive in the other large screens; ! = repeats disagree. Unless noted, calls follow the shape of the dose curve; as a rule, active = well fitted curve in the direction sought with a large enough effect; inconclusive = small, poorly fitted or top-dose-only effect, or another doubt; inactive = no such curve, though single readings can be large; an effect the other way counts as inactive or inconclusive.

COc1ccc(-c2cc3ccccc3n2CC(O)CNCCO)cc1 (configuration not stated)	GLP-1R inv ag 2.8µM
COc1ccc2nc(N(Cc3cccnc3)C(=O)C3CCCCC3)sc2c1	GLP-1R inv ag inconclusive (no result: GLP1R ag, D3 antag)
CNCCC1Sc2ccccc2Oc2ccccc21 (configuration not stated)	GLP-1R inv ag 10µM
CCCCN(C=O)c1c(CC)nc2c(OCCn3cccc3)cccn12	D3 antag -82
CN(Cc1ccccc1)CC(O)COc1ccc(CNCc2cccnc2)cc1 (configuration not stated)	GLP-1R inv ag inconclusive, D3 antag inconclusive
COc1ccc(CCNC(=O)CCCn2c(=O)c3ccccc3n(CC(=O)Nc3cccc(C)c3)c2=O)cc1OC	none (no result: D3 antag)
COc1ccc(/C=N\NC(=O)c2ccccc2F)cc1COc1ccc(F)cc1F	GLP-1R inv ag inconclusive, GLP1R ag inconclusive
Cc1ccc(NC(=O)CN2CCC(C(=O)c3ccc(F)cc3)CC2)cc1	GLP-1R inv ag inconclusive, D3 antag -68.6
Cc1ccc(-c2ccc(/C=N/N=C3/NC(=O)C(CC(=O)O)S3)o2)c([N+](=O)[O-])c1 (configuration not stated)	D3 antag -78.5
O=[N+]([O-])c1ccccc1N(CC1CO1)S(=O)(=O)c1ccccc1 (configuration not stated)	none
CCOC(=O)c1sc(N2N=C(C)/C(=C\c3ccc(OCC(=O)OC)cc3)C2=O)nc1C	D3 antag -70
COc1ccccc1NC(=O)Cc1noc(CSc2n[nH]c(N)n2)n1	none
O=C(OCc1nnc(-c2ccccc2)o1)C1CC(=O)N(CCc2ccccc2)C1 (configuration not stated)	none
COc1cc(CN2CCC(C(=O)NC(c3ccc(F)cc3)c3ccc4ccccc4n3)CC2)cc(OC)c1 (configuration not stated)	GLP-1R inv ag 2.82µM, D3 antag -67.7
Cc1ccc2onc(CC(=O)N3CCN(c4cccc(C)c4C)CC3)c2c1	GLP-1R inv ag inconclusive (no result: GLP1R ag, D3 antag)
S=C(S)OC1CC2CC1C1CCCC21 (configuration not stated)	D3 antag -80.5
CC(C)(C)OC(=O)N1CCC(C(=O)Nc2ccc(C(=O)NC3CC3)cc2)CC1	none
COc1ccccc1NC(=O)Cn1c(=O)n(Cc2nc(-c3ccccc3)no2)c(=O)c2ccccc21	none (no result: GLP1R ag, D3 antag)
Cc1cc(C)c2sc(N(CCCN(C)C)C(=O)c3ccc(S(=O)(=O)N(C)Cc4ccccc4)cc3)nc2c1	GLP-1R inv ag 11.2µM
CCCCNC(=O)Nc1ccccc1C(=O)NCCC	none
Cc1ccc(NC(=S)NC2CC3CCCC(C2)N3Cc2cccs2)cc1 (configuration not stated)	GLP-1R inv ag inconclusive, D3 antag -70.6
Cc1ccc2ccc(C(Nc3ccccc3)c3ccc(F)cc3)c(O)c2n1 (configuration not stated)	GLP-1R inv ag inconclusive, D3 antag inconclusive (no result: GLP1R ag)
O=C(NCc1ccccc1Br)c1cnc2sc(N3CCCCCC3)nn2c1=O	none (no result: GLP1R ag, D3 antag)
O=C(NCCN1CCC(n2c(=O)[nH]c3ccccc32)CC1)c1ccc(Cl)cc1	GLP-1R inv ag inconclusive, D3 antag -51
O=[N+]([O-])c1cccc(S(=O)(=O)Nc2nc3ccccc3nc2Nc2cccc(S(=O)(=O)N3CCCCC3)c2)c1	GLP-1R inv ag inconclusive
O=C(NCCNC1CCC(c2ccccc2)CC1)c1cccs1 (configuration not stated)	GLP-1R inv ag inconclusive, D3 antag -54
COc1cc(NC(=O)NCCn2nnc3cc(S(=O)(=O)N(C)C)ccc32)cc(OC)c1	none (no result: GLP1R ag, D3 antag)
CCCC(c1nnnn1Cc1ccco1)N1CCN(c2ccccc2)CC1 (configuration not stated)	none
COc1cccc(NC(=O)CSc2nc3c(sc4ccccc43)c(=O)n2CCCN2CCCC2)c1	GLP-1R inv ag 10µM, D3 antag inconclusive
O=C(NC(=S)Nc1ccccn1)c1ccccc1	GLP-1R inv ag 10µM
COc1cc(CC(=O)C(=O)O)oc(=O)c1	none
CCOC(=O)c1sc2nc(CSc3ccccc3)nc(N3CCCN(C)CC3)c2c1C	GLP-1R inv ag inconclusive, D3 antag -62
Cc1ccc2nc(Cl)c(C3CC(c4cccs4)=NN3C(=O)CCCC(=O)O)cc2c1 (configuration not stated)	D3 ag 31.5
COc1ccccc1-c1cc(NC(=O)COc2ccc(C)c(C)c2)n(-c2ccccc2)n1	none (no result: GLP1R ag, D3 antag)
CC1(C(=O)NS(=O)(=O)c2ccc3ccccc3c2)CCN1C(=O)Cc1ccc(-c2ccccc2)cc1 (configuration not stated)	none
Oc1c(C=NCc2ccncc2)sc2ccccc12	D3 antag -100
CN1CCC(N(C)S(=O)(=O)c2ccc(NC(=O)Cc3ccc(F)cc3)cc2)CC1	GLP-1R inv ag inconclusive
COc1ccc(-c2nc3ccccc3n2Cc2ccc(C)cc2)cc1	GLP-1R inv ag inconclusive, D3 antag inconclusive
O=C(NCCc1ccc(F)cc1)NC12CC3CC(CC(C3)C1)C2	GLP-1R inv ag inconclusive
O=C(Cn1cc2c(n1)CCCC2)NCCCN1CCN(c2ccccc2F)CC1	D3 antag -83
COc1cc(/C=C(/C#N)c2nc(-c3cc4ccccc4oc3=O)cs2)ccc1O	none (no result: GLP1R ag, D3 antag)
COc1ccc(-n2ccn(CC(=O)NCc3ccc(C)cc3)c(=O)c2=O)cc1OC	none (no result: GLP1R ag, D3 antag)
COc1ccc(NC(=O)C(=O)NCCc2csc(-c3ccc(Cl)cc3)n2)cc1OC	none (no result: GLP1R ag, D3 antag)
C/C(=N\NC(=S)Nc1ccccc1C)c1ccc(O)cc1	GLP-1R inv ag 10µM
O=C(Nc1ccc(Cl)cc1Cl)c1cccc(N2C(=O)C=CC2=O)c1	D3 antag -85.0
Cc1ccc2c(c1)C(=C(C#N)C#N)C(=O)N2CCN1CCCCC1	D3 antag -54.6
CCOC(=O)c1cc(-c2ccc(F)cc2)n(CCC(=O)Nc2nc3cc(C)c(C)cc3s2)c1C	none (no result: GLP1R ag, D3 antag)
O=c1c(Cl)c(Cl)cnn1Cc1nnc(-c2ccccc2Br)o1	GLP-1R inv ag inconclusive, D3 antag -81
CCOC(=O)c1nnn(-c2nonc2N)c1COc1cc(C)c(Cl)c(C)c1	GLP-1R inv ag 8.91µM
CC1=Nc2cc(C(=O)NC3CCCC3)ccc2Sc2ccc(C)cc21	GLP-1R inv ag 5µM (no result: D3 antag)
Cn1nnc2c[n+](CC(=O)c3ccc(Cl)cc3)cc(Br)c21	none
c1ccc(CCNCCCOc2cccc3ccccc23)cc1	GLP-1R inv ag inconclusive, D3 antag -67

Screening data from PubChem.
